The whole screen tested about 2,400 compounds, of which about 220 (9.2%) were called active. The entries come from a sample that favours actives as a whole. A number with no mark means an inactive call.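 The calls were made as follows: active = signal change above the mean of dofetilide-free buffer controls plus 3 SD, so a positive margin; inactive = the rest.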
Test: nonspecific flux effects in parental CHO-K1, confirmation, counter-screen for hERG block protection project, cell-based, CHO-K1 parental line, FluxOR thallium flux (AID 1839);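 also: compounds applied alone with no dofetilide to cells lacking hERG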
Conditions: CHO-K1 parental cells, FluxOR thallium flux fluorescence; at 10 µM

SMILES | signal change vs control minus 3*SD hit threshold (margin above threshold, higher = more increase)
Cc1[nH]n(-c2ccccc2)c(=O)c1N=Nc1ccc(C(N)=O)cc1 | -43.3%
CCn1c(=S)[nH]c2sc3c(c2c1=O)CCCCC3 | 37.1% (active)
CCc1cc2c(=O)n(CCC(C)C)c(=S)[nH]c2s1 | 26.1% (active)
Cc1ccc(OCC(=O)NC(=S)Nc2ccc(Br)cn2)cc1 | -4.8%
C=CCN(CC=C)C(=S)NC(=O)Cc1cccc2ccccc12 | -17.1%
O=C(NC(=S)N1CCN(c2ccccc2)CC1)c1ccccc1 | -8.7%
CCc1ccc(/C=C/C(=O)C2C(=O)c3ccccc3C2=O)cc1 | 15.2% (active)
COC(=O)C1=NN(C(=O)c2ccc(Cl)cc2)C(O)(c2ccccc2)C1 (configuration not stated) | 17.7% (active)
O=C(N/N=C\c1coc2ccccc2c1=O)c1ccco1 | -25.6%
O=C(NC(=S)Nc1cccc(Cl)c1N1CCCCC1)c1ccco1 | -27.7%
Oc1c(Cl)cc(Cl)cc1C=Nc1ccc(Br)cc1 | 12.8% (active)
O=C(Nc1cccnc1)c1ccc(COc2cc(Cl)ccc2Cl)o1 | -33.5%
Oc1c(Br)cc(Br)cc1C=Nc1cccc2ncccc12 | -0.4%
Cc1ccc2nc(NC(=S)NC(=O)c3cccs3)sc2c1 | -3.1%
CCOC(=O)c1c(-c2ccccc2)csc1NC(=S)NC | -10.9%
Cc1cc2[nH]c(=O)c(=O)[nH]c2cc1S(=O)(=O)N1CCN(c2cccc(C)c2C)CC1 | -25%
CCOc1ccc2nc(/N=C/c3c(C)[nH]n(-c4ccc(C)cc4)c3=O)sc2c1 | 33.5% (active)
CCOC(=O)c1c(NS(=O)(=O)c2ccc(Br)cc2)sc2c1CCC2 | 32.6% (active)
O=C(O)CCSc1ncnc2sc(-c3ccccc3)cc12 | -4.3%
COc1ccccc1C(=O)NNC(=O)C(=O)Nc1ccc(C)c(Cl)c1 | 55.4% (active)
O=[N+]([O-])c1ccc(Nc2ccc(Cl)cc2)nc1 | -22%
O=C(/C=C/c1ccccc1)CC(=O)c1ccccc1O | -29.3%
Nc1nonc1-n1nnc(C(=O)N/N=C/c2ccccn2)c1-c1ccccc1 | -22.7%
CC1CCc2sc(-c3n[nH]c(=S)o3)cc2C1 (configuration not stated) | -19.1%
C=CCc1cc(Cl)ccc1OCCOCCN(C)C | -30%
CC(=O)NC1C(Oc2ccccc2C)OC(CO)C(O)C1O (configuration not stated) | -23.9%

SMILES | signal change vs control minus 3*SD hit threshold (margin above threshold, higher = more increase)
S=C(N/N=C/c1ccccc1Cl)Nc1cccc(Cl)c1Cl | -4.6%
Cc1cc(=O)oc2cc(OC(C(=O)O)c3ccccc3)ccc12 (configuration not stated) | -33.7%
COc1cc(S(=O)(=O)NCC2COCCO2)ccc1-n1cnnn1 (configuration not stated) | -28.3%
CCOc1cc(N2CCOCC2)c(OCC)cc1NC(=O)CCC1CCCC1 | -19.4%
CCOc1cc(Br)c(C(=O)O)cc1OC | -30.9%
O=c1c2cc(Br)ccc2nc(-c2cccc(C(F)(F)F)c2)n1O | 69.7% (active)
COc1ccc(S(=O)(=O)Nc2ccc(Cl)cn2)c(C)c1C | -32.2%
O=C(Cc1cccs1)Nn1c(Cc2cccs2)nc2ccccc2c1=O | -15.1%
C[n+]1ccccc1COc1ccc(C(C)(C)C)cc1 | -20.4%
CCOC(=O)c1sc(NC(=S)NC(=O)c2cccc(OC)c2)nc1C | -15.5%
CCc1nnc(NC(=O)c2c(C)nn(-c3ccccc3)c2Cl)s1 | -14.1%
O=C1C2CC=CCC2C(=O)N1c1ccc(Cc2ccncc2)cc1 (configuration not stated) | -16%
CCC1(c2ccc(Cl)cc2)NC(=S)N(c2ccccc2)N1 (configuration not stated) | 40.1% (active)
COc1cc(C2NC(=O)NC(O)(C(F)(F)F)C2C(C)=O)cc(OC)c1OC (configuration not stated) | -34.1%
O=C1c2ccccc2NC(c2ccc(Br)s2)N1O (configuration not stated) | 15.6% (active)
Cc1ccc(-c2nc(N)s[n+]2-c2ccccc2)cc1 | -7.8%
c1ccc(CCCNc2ncnc3nc[nH]c23)cc1 | -18.5%
CCCCCOCC1CC(C/C(C)=N/Nc2nc(-c3ccccc3)cs2)C(=O)O1 (configuration not stated) | -31.7%
O=C(NCc1cccs1)C1CC(c2ccc(F)cc2)=NO1 (configuration not stated) | -40.3%
CC(C)CC(=O)Nc1ccc2c3c(cccc13)CC2 | -19.8%
COc1ccc(C(=O)Nc2ccccc2C(=O)O)cc1Cl | -30.4%
Cc1nn(-c2ccc(Cl)cc2)c2sc(C(=O)c3c(N)n(C)c(=O)n(C)c3=O)cc12 | -34.5%
O=C1NCC(=O)N2C(c3ccccc3)c3[nH]c4ccccc4c3C[C@@H]12 (some centres not stated) | -28.2%
C/C(=N\Nc1nc(C)c(C)s1)c1ccc([N+](=O)[O-])cc1 | -17.3%
COc1cccc(C(=O)CC(=O)C(=O)Nc2ccc(C)cc2Cl)c1 | -9.2%
CON/C=N/C(=S)Nc1ncc(C(F)(F)F)cc1Cl | 16.5% (active)
